Screening data from PubChem.
The entries come from a sample that favours hits as a whole.
Sm TGR block: blocks Schistosoma mansoni thioredoxin glutathione reductase; Q962Y6; purified TGR, DTNB reduction, TNB absorbance 405 nm; Potency, µM (titrated, usually from 114 µM), without a hit: at the highest dose activity change, negative = inhibition, usual class: inhibitors; hit rate 3% among 360,000; AID 485364; further: potency means the concentration at half of the fitted maximal effect; on the % scale 0 is the no-effect control and ±100 the full control effect; nearly all actives have a fitted effect of over 60% in size
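First, TGR (20 nM dispensed) and NADPH were mixed with compound. Second, a 15 min room-temperature incubation followed. Third, further NADPH and then DTNB were added to start the reaction. Finally, TNB absorbance was monitored kinetically.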
CHX counter: counter-screen for Shiga toxin inhibitors: cycloheximide protein synthesis inhibition. cell reporter, cycloheximide protein synthesis inhibition counterscreen. max response, %. hit rate 12% among 300,000. AID 2314; in the data active means max response mostly above about 13%, no sharp cut-off; inactive means mostly below about 14%; further: read at 38.3 µM for the half of the compounds with a filed dose; 0% is about no effect
FBPA Giardia inh: inhibitors of Giardia lamblia fructose-1,6-bisphosphate aldolase; Potency, µM (titrated, usually from 59.6 µM), for inactives: at the highest dose activity, negative = inhibition, usual class: inhibitors; hit rate 0.71% among 290,000; purified Giardia FBPA; A8B2U2; further: potency means the concentration at half of the fitted maximal effect; on the % scale 0 is the no-effect control and ±100 the full control effect; nearly all actives have a fitted effect of over 55% in size
Target sequence (A8B2U2 whole entry, looked up): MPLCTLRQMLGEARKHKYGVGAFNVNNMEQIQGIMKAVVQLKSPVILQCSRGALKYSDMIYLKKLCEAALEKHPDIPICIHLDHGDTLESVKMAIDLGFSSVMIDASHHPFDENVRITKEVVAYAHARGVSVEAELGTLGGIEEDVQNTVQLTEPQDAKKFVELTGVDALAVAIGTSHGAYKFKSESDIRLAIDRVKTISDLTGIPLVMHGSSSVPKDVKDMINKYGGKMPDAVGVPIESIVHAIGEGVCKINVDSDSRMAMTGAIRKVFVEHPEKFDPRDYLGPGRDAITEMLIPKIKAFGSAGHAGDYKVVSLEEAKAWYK
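40 nM FBPA preincubated 10 min at RT with compound (up to 57.5 uM final), then substrate plus GAPDH/TPI/NAD/arsenate coupling and diaphorase/resazurin added. Fluorescence read after 20 min at RT, 525/598 nm.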
Shiga toxin inh: blocks Shiga toxin action in Vero cells; Vero cells, Shiga toxin protein synthesis inhibition reporter; hit rate 9.2% among 290,000; inhibition, % at 38.7 µM; in the data active means inhibition mostly above about 28%, no sharp cut-off; inactive means mostly below about 43%; further: 0% is about no effect
LmPK inh: inhibitors of Leishmania mexicana pyruvate kinase. Q27686. purified LmPK, Kinase-Glo ATP luminescence, 1 h. Potency, µM (top dose mostly 57.5 µM), without a hit: at the highest dose activity change, negative = inhibition, actives largely listed as inhibitors. hit rate 0.37% among 290,000; further: potency means the concentration at half of the fitted maximal effect; on the % scale 0 is the no-effect control and ±100 the full control effect
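Pyruvate kinase activity monitored as ATP production (luciferase luminescence). Conditions: 0.1 nM enzyme, 0.5 mM PEP, 0.1 mM ADP, 1 h, RT; normalized against uninhibited and no-enzyme wells.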
Tb PYK inh: inhibitors of Trypanosoma brucei pyruvate kinase; TbPYK enzyme, Kinase-Glo Plus ATP luminescence, 45 min; Q57TT1; hit rate 0.12% among 410,000; Potency, µM (series often up to 76.8 µM), for the others: at the highest dose activity, negative = inhibition, actives largely listed as inhibitors; further: potency means the concentration at half of the fitted maximal effect; on the % scale 0 is the no-effect control and ±100 the full control effect; nearly all actives have a fitted effect of over 50% in size
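Quantitative HTS: titrated library compounds versus trypanosomal pyruvate kinase in TEA buffer (pH 7.2) containing KCl, MgCl2, BSA and Tween-20. Reactions were initiated with ADP, 130 uM final. Kinase-Glo Plus luminescence was read after 45 min at RT.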
* hit, by the source's call; ? = inconclusive; . = not tested or not shown; [ ] = remark or other dose. Unless noted, the call rests on the fitted dose curve; in most records, active means well fitted curve in the direction sought with a large enough effect; inconclusive means small, poorly fitted or top-dose-only effect, or another doubt; inactive means no such curve, though single readings can be large; an effect the other way counts as inactive or inconclusive.

SMILES	Sm TGR block	CHX counter	FBPA Giardia inh	Shiga toxin inh	LmPK inh	Tb PYK inh
C=CCn1c(C)cc(-c2csc(NC)n2)c1C	-12%	1	?	-4	-9%	-13%
CCOc1ccc(N(CC(=O)Nc2ccccc2CC)S(=O)(=O)c2c(C)noc2C)cc1	0%	.	.	.	.	-5%
COc1ccc(C(=O)Nc2ccc3nc4n(c(=O)c3c2)CCCCC4)cc1OC	-1%	.	.	.	.	-11%
Cc1ccccc1CNC(=O)CN1C(=O)CCCc2ccccc21	0%	.	.	.	.	-9%
COc1ccc(-c2cc(-c3cc(C)ccc3O)[nH]n2)cc1	20%	49*	-9%	80*	-2%	-5%
CCN(CC)C(=O)CCSc1nnc(-c2ccco2)o1	7%	30*	2%	37	6%	-2%
Cc1cc(=O)oc2cc(NC(=O)c3cccc(S(=O)(=O)N(C)C)c3)ccc12	-6%	28*	7%	66*	4%	-2%
COc1cccc(CNC(=O)Cn2c(=O)ccc3cc(S(=O)(=O)N4CCC(C)CC4)ccc32)c1	4%	.	.	.	.	-14%
CC(C)(C)NC(=O)CSc1ncnc2c1cnn2-c1ccccc1	4%	30*	-3%	32	-4%	9%
COc1ccc(N2CCN(C(=O)c3cccn3-c3nnc(N4CCCC4)s3)CC2)cc1	-23%	.	.	.	.	-14%[15.4 µM]
C=CCn1c(Cc2c(C)[nH]c3ccccc23)nnc1SCC(=O)NCc1ccc(F)cc1	32µM*	-2	0%	-3	2%	-20%
COc1cccc(/C=C2/C(=O)NN(c3ccc(C)c(C)c3)C2=O)c1	-31%	8.5*	-18%	19	6%	5%
O=C(CSCc1ccc(Cl)cc1)Nc1ccccc1O	5%	13	-6%	21	-1%	-4%
O=C(Nc1ccccc1)Nc1ccc(Br)cc1F	4%	31*	-2%	110*	2%	-11%
COc1ccc(C)cc1N(C)C(=O)Cc1c(C(=O)O)n(C)c2ccccc12	57%	-6	11%	-2	-2%	-3%
CCCNC(=S)Nc1ccc2nc(-c3ccccn3)c(-c3ccccn3)nc2c1	13µM*	1	?	-14	4%	4%
N/C(=N\OC(=O)COc1ccc(Br)cc1)c1cccnc1	2%	15	6%	-9	1%	4%
c1ccc(Oc2cc(-c3ccccc3)ncn2)cc1	-4%	59*	6%	127*	-6%	-19%
CCOC(=O)C1CCCN(C2=NC(=O)/C(=C/c3ccc(OC)c(OC)c3)S2)C1 (centres undefined)	12%	-4	3%	-7	1%	-2%
O=C(COc1ncnc2cc(Cl)ccc12)c1ccc2c(c1)OCCO2	-3%	29*	1%	74*	0%	-4%
Cc1nnc(SCC(=O)Nc2sc3c(c2C#N)CCCCC3)n1N	-2%	20*	-16%	51*	-2%	-8%
Cc1cc(N2CCN(C)CC2)nc2ccc(NC(=O)c3ccc4c(c3)OCO4)cc12	-13%	20*	-10%	38	0%	-1%
COc1ccccc1NC(=O)CSc1nnc(-c2nonc2NC(C)=O)n1-c1ccccc1	-2%	.	.	.	.	-8%
CC1CCCN(c2ncnc3c2nnn3C)C1 (centres undefined)	17%	.	.	.	.	5%
CCOc1ccccc1-n1c(=S)sc2c(=O)n(-c3ccc(C)cc3)c(=S)[nH]c21	3%	-3	?	-5	-3%	?
SMILES	Sm TGR block	CHX counter	FBPA Giardia inh	Shiga toxin inh	LmPK inh	Tb PYK inh
O=C(CNCc1ccccn1)N1CCc2ccccc2C1	0%	16	?	38	-4%	9%
COc1cc2c(cc1NC(=O)c1cccc(F)c1)CCCC2	0%	36*	-5%	67*	2%	-4%
Cc1ccc(CSc2nc3c([nH]c4ccccc43)c(=O)n2C)cc1	14%	.	.	.	.	-6%
CC12CCC(C(=O)Nc3nc4ccc(Br)cc4s3)(OC1=O)C2(C)C (centres undefined)	-5%	33*	1%	94*	-1%	1%
Cn1nnnc1SCC(=O)Nc1ccc2c(c1)OCO2	.	26*	-5%	114*	-3%	1%
O=C(Nc1ncccc1O)c1ccc(Cl)c(S(=O)(=O)N2CCCC2)c1	.	.	.	.	.	8%
CNC(=S)NNC(=O)c1ccc2c(c1)OCO2	.	9	-21%	52*	1%	-4%
Cc1ccc(Nc2nc(N)nc(CSc3nccn3C)n2)cc1	-2%	52*	0%	69*	-4%	5%
Cc1ccc(NC(=O)c2ccc(CNS(=O)(=O)c3ccc4c(c3)C(C)(C)C(=O)N4C)cc2)cc1F	-1%	.	.	.	.	3%
CCOC(=O)CCN(c1ccccc1)S(=O)(=O)c1cc(-c2cc(C)no2)ccc1C	7%	.	.	.	.	4%
O=C(CCOc1ccccc1)Nc1ccccc1[N+](=O)[O-]	?	27*	-2%	54	1%	9%
Cc1ccc(NC(=O)C2CCC(CNC(=O)[C@@H]3Cc4ccccc4CN3)CC2)cc1 (some centres undefined)	-6%	8	.	-8	-3%	4%
COc1ccc(/C(C)=N/Nc2nncc3ccccc23)cc1	29%	27*	6%	63*	-15%	-1%
N/C(Cc1ccc(Cl)cc1Cl)=N\OC(=O)Cc1ccccc1	-5%	20*	5%	22	1%	-13%
N#Cc1c(N)sc(=S)c2c1CCCCC2	7.9µM*	6	10µM*	-3	-3%	?
O=C(O)COc1ccc(NC(=O)c2ccc3c(c2)C(=O)N(C2CCCCC2)C3=O)cc1	-12%	2	.	-14	-9%	2%
COc1ccccc1CNC(=O)Cn1c(=O)oc2cc(S(=O)(=O)N3CCC(C)CC3)ccc21	2%	.	.	.	.	-6%
CCOc1ccccc1NC(=O)Cn1ncc2c([nH]c3ccccc32)c1=O	-1%	.	.	.	.	-5%
COC1CCN(C(=O)C2CCC(=O)N(CCc3cccc(F)c3)C2)CC1 (centres undefined)	-6%	28*	.	23	-9%	-1%
Cc1cccc2sc(NC(=O)C3CCN(C(=O)c4ccco4)CC3)nc12	-8%	38*	-16%	40	4%	6%
O=C(c1cc(-c2ccccc2)on1)N1CCC2(CC1)OCCO2	7%	32*	6%	79*	-13%	.
COc1ccc(NS(=O)(=O)c2ccc(NC(=S)NC(=O)c3cccnc3)cc2)nn1	?	-1	-13%	18	3%	-10%
Cn1c(O)c(N=NC(=O)CNC(=O)c2ccco2)c2ccccc21	-8%	-1	-8%	-9	-3%	3%
COc1ccc(C(=O)Nc2ccc(NC(=O)c3ccccc3OC)nc2)cc1	-3%	6	-15%	8	0%	2%
O=C(OCc1nnc(-c2ccccc2)o1)c1cc(Cl)ccc1[N+](=O)[O-]	3%	31*	2%	57	-4%	3%
